From PubChem BioAssay AID2685 (National Center for Advancing Translational Sciences (NCATS), 2010)
The whole screen tested about 320,000 compounds, of which about 2,100 (0.66%) were called active. Another 53% or so got no clear call; they are omitted. Calls come from the whole dose curve; as a rule, active = well fitted inhibition curve with a large enough effect in the signal ratio, with a control signal flat (not every such curve was filed as active); inconclusive = small, poorly fitted or top-dose-only effect, or effect the other way, or a change in a side signal; inactive = flat fitted curve, though single readings scatter; the % refers to the signal ratio. The sample as a whole holds a higher share of actives than the screen did.

Assay: qHTS Assay for Lipid Storage Modulators in Drosophila S3 Cells;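 for cell number change: cells counted by Cell Tracker Red CMTPX staining in the red channel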; for lipid storage change, negative = inhibition: % is set by controls: 0 for no effect and ±100 for the full control effect
Conditions: BODIPY lipid droplet fluorescence, 18-24 h, cells fed with added oleic acid; cell number change: measured here: cell count max response; series mostly up to 46.1 µM; lipid storage change, negative = inhibition: at the top concentration
Procedure, shortened: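 Drosophila S3 cells loaded with oleic acid (400 uM, as added) and compounds at several concentrations; lipid droplets imaged by 488-nm laser-scanning cytometry, 500–530 nm intensity and object ratio to cell channel. Percent activity normalized to 20 uM Triacsin C.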
Potency is the fitted concentration of half-maximal effect.

Row | Structure (SMILES) | lipid storage change, negative = inhibition | cell number change | outcome | Potency
1 | O=C1CCCN1CCCNC(=S)Nc1ccccc1 | 15.3% (inactive) | -7.97% | – | –
2 | CCCn1c(N)c(C(=O)CN(C)CC(=O)Nc2ccccc2C(F)(F)F)c(=O)[nH]c1=O | – | -17.2% | – | 7.31 µM (active)
3 | O=C(NC1CCCC1)C1CCCN1C(=O)Oc1ccccc1 (stereo unspecified) | -6.65% (inactive) | -16.7% | – | –
4 | O=C(CNc1ccc(Br)cc1)c1ccccc1 | 1.32% (inactive) | -10.1% | – | –
5 | CC(C)(C)c1ccc(/C=C/C(=O)N2CCOCC2)cc1 | – | -2.69% | inactive | –
6 | Cc1ccc(S(=O)(=O)C2(C(=O)NC3CCCCC3C)CC2)cc1 (stereo unspecified) | – | -11.4% | inactive | –
7 | COc1cccc(NC(=O)C(=O)NCCC2CCCCN2S(=O)(=O)c2ccccc2)c1 (stereo unspecified) | – | -3.85% | – | 9.2 µM (active)
8 | O=C(NCCCN1CCCCC1)C1CCN(c2ncnc3c2nc2n3CCCCC2)CC1 | 5.21% (inactive) | 15.5% | – | –
9 | CCOC(=O)C1=C(C)OC(N)=C(C#N)C1c1cccc(C)c1 (stereo unspecified) | 17.7% (inactive) | 26.4% | – | –
10 | CC(=O)c1ccc(OCCCC(=O)Nc2cccc(S(=O)(=O)N3CCCCC3)c2)cc1 | 14.7% (inactive) | -10.4% | – | –
11 | CCCc1ccc(OCCNC(=O)C2CCCCC2)cc1 | 10.9% (inactive) | -6.51% | – | –
12 | CN(C)c1ncc(S(=O)(=O)c2ccccc2)c(=O)[nH]1 | -2.86% (inactive) | 19.4% | – | –
13 | C/C(=N\O)C1CC(CC(=O)O)C1(C)C (stereo unspecified) | – | 4.13% | – | 2.06 µM (active)
14 | Cn1cc(C(=O)N/N=C/c2c(O)ccc3ccccc23)ccc1=O | 17% (inactive) | -26.3% | – | –
15 | Cc1sc(-n2cccc2)c(C(=O)O)c1C | – | -19.7% | – | 1.84 µM (active)
16 | COc1ccc2c(c1)C(=O)CC(c1ccc3c(c1)OCCO3)O2 (stereo unspecified) | 8.02% (inactive) | 2.81% | – | –
17 | O=C(Nc1ccc(F)cc1)c1ccc2[nH]c(=O)c(=O)[nH]c2c1 | -21.9% (inactive) | 25.6% | – | –
18 | CCOc1cc(/C=C2\COc3ccccc3C2=O)ccc1OCC(=O)N(C)C | -22.5% (inactive) | -5.65% | – | –
19 | O=S(=O)(c1ccccc1)n1ccc2ccccc21 | 14.7% (inactive) | -15.8% | – | –
20 | O=c1c2ccccc2c(-c2ccccc2)nn1-c1ccccn1 | – | – | inactive | –
21 | O=C(Cn1cnc2c(cnn2-c2ccccc2)c1=O)N1CCOCC1 | – | – | inactive | –
22 | COc1ccc(NC(=O)CN(C)C(=O)c2ccc(COc3ccccc3)cc2)cc1 | 16.5% (inactive) | -6.23% | – | –
23 | CCOc1ccc(NC(=S)NC(=O)C2CCCC2)cc1 | – | – | inactive | –
24 | Cc1cccc(NC(=O)c2cc(Cl)ccc2[N+](=O)[O-])c1 | 4.85% (inactive) | – | – | –
25 | COc1ccc(C2CC(c3ccccc3)=NN2C(=O)COC(=O)c2cccnc2)cc1 (stereo unspecified) | -12% (inactive) | -20.7% | – | –
